Structures can show the parent of a compound that is named as a salt. ± gives the standard deviation of the averaged measurements.
Columns and labels:
Assay in all cases: growth (OD600 after 10 h); higher = more growth (less inhibition)
[1] = system: E. coli TESEC Alr+ wild-type control; conditions: compound 0.1 mM; raw OD600 reference: median of DMSO wells 0.241, cell-free background 0.041
Procedure: (§1)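 TESEC Mtb Alr E. coli, or the Alr+ wild-type control, in 384-well plates with Prestwick library compounds at 0.1 mM and 1% DMSO, across arabinose induction levels of 1E3 to 1E7 nM. Growth is read as OD600 after 10 h at 37 °C in triplicate biological replicates.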

E. coli TESEC Mtb Alr [2] = conditions: compound 0.1 mM
Procedure: as §1

E. coli TESEC Mtb Asd = conditions: compound 0.1 mM
Procedure: (§2)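 TESEC E. coli strains in which the native enzyme is deleted and replaced by arabinose-inducible Mtb Asd, DapB, CysH or TrpD, each grown in its selective medium. Strains were screened against the Prestwick library at 0.1 mM and 1% DMSO in 384-well format at low and high arabinose induction. Growth is read as OD600 after 10 h in triplicate.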

E. coli TESEC Mtb DapB = conditions: compound 0.1 mM
Procedure: as §2

[3] = system: E. coli TESEC Alr+ wild-type control; conditions: compound 0.1 mM; raw OD600 reference: median of DMSO wells 0.49, cell-free background 0.052
Procedure: (§3)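 TESEC Mtb Alr E. coli (ΔaraC ΔtolC ΔentC Δalr ΔdadX, arabinose-inducible Mtb Alr) or the Alr+ wild-type control strain, grown in defined M9-fructose medium without D-alanine in 96-well plates with Prestwick library compounds at 0.1 mM and 1% DMSO. Low Alr induction is 0.1 µM arabinose and high induction is 10 mM arabinose.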

E. coli TESEC Mtb Alr [4] = conditions: compound 0.1 mM; remark: listed apart in the source
Procedure: as §3

[5] = arabinose 1000 nM, raw OD600 reference: median of DMSO wells 0.294, cell-free background 0.041
[6] = arabinose 10000 nM, raw OD600 reference: median of DMSO wells 0.264, cell-free background 0.041
[7] = arabinose 100000 nM, raw OD600 reference: median of DMSO wells 0.201, cell-free background 0.041
[8] = arabinose 1000000 nM, raw OD600 reference: median of DMSO wells 0.193, cell-free background 0.041
[9] = arabinose 10000000 nM, raw OD600 reference: median of DMSO wells 0.146, cell-free background 0.041
[10] = arabinose induction (level): High, raw OD600 reference: median of DMSO wells 0.331, cell-free background 0.041
[11] = arabinose induction (level): Low, raw OD600 reference: median of DMSO wells 0.417, cell-free background 0.041
[12] = arabinose induction (level): High, raw OD600 reference: median of DMSO wells […], cell-free background 0.041
[13] = arabinose induction (level): Low, raw OD600 reference: median of DMSO wells 0.227, cell-free background 0.041
[14] = arabinose 100 nM, raw OD600 reference: median of DMSO wells 0.413, cell-free background 0.052
[15] = arabinose 10000000 nM, raw OD600 reference: median of DMSO wells […], cell-free background 0.052

| Structure (SMILES) | growth [1] | growth (E. coli TESEC Mtb Alr [2]; [5]) | growth (E. coli TESEC Mtb Alr [2]; [6]) | growth (E. coli TESEC Mtb Alr [2]; [7]) | growth (E. coli TESEC Mtb Alr [2]; [8]) | growth (E. coli TESEC Mtb Alr [2]; [9]) | growth (E. coli TESEC Mtb Asd; [10]) | growth (E. coli TESEC Mtb Asd; [11]) | growth (E. coli TESEC Mtb DapB; [12]) | growth (E. coli TESEC Mtb DapB; [13]) | growth [3] | growth (E. coli TESEC Mtb Alr [4]; [14]) | growth (E. coli TESEC Mtb Alr [4]; [15]) |
| --- | --- | --- | --- | --- | --- | --- | --- | --- | --- | --- | --- | --- | --- |
| CC(C)(C(=O)O)c1ccc(C(O)CCCN2CCC(C(O)(c3ccccc3)c3ccccc3)CC2)cc1 (configuration not stated) [Fexofenadine HCl] | 0.228 ± 0.0075 | 0.314 ± 0.0088 | 0.285 ± 0.0078 | 0.212 ± 0.017 | 0.184 ± 0.011 | 0.157 ± 0.0041 | 0.235 ± 0.015 | 0.348 ± 0.069 | 0.201 ± 0.025 | 0.266 ± 0.036 | 0.567 ± 0.054 | 0.431 ± 0.0065 | 0.309 ± 0.013 |
| CC(C)Cn1cnc2c(N)nc3ccccc3c21 [Imiquimod] | 0.224 ± 0.017 | 0.282 ± 0.0092 | 0.282 ± 0.01 | 0.165 ± 0.012 | 0.178 ± 0.014 | 0.158 ± 0.01 | 0.209 ± 0.026 | 0.392 ± 0.024 | 0.21 ± 0.011 | 0.261 ± 0.045 | 0.574 ± 0.048 | 0.411 ± 0.0054 | 0.301 ± 0.015 |
| N=C(N)N/N=C/c1c(Cl)cccc1Cl [Guanabenz acetate] | 0.189 ± 0.012 | 0.224 ± 0.0084 | 0.2721 ± 0.00092 | 0.221 ± 0.021 | 0.144 ± 0.005 | 0.168 ± 0.0024 | 0.31 ± 0.039 | 0.432 ± 0.026 | 0.194 ± 0.0026 | 0.258 ± 0.065 | 0.453 ± 0.026 | 0.408 ± 0.0073 | 0.318 ± 0.011 |
| C[C@@H]1[C@H](O)[C@@H](C)/C=C/C=C/C=C/C=C/C=C/C=C/C=C/[C@H](O[C@@H]2O[C@H](C)[C@@H](O)[C@H](N)[C@@H]2O)C[C@@H]2O[C@](O)(C[C@@H](O)C[C@@H](O)[C@H](O)CC[C@@H](O)C[C@@H](O)CC(=O)O[C@H]1C)C[C@H](O)[C@H]2C(=O)O [Amphotericin B] | 0.316 ± 0.0027 | 0.33 ± 0.0067 | 0.27 ± 0.0035 | 0.345 ± 0.0081 | 0.182 ± 0.0098 | 0.261 ± 0.0027 | 0.416 ± 0.042 | 0.504 ± 0.026 | 0.208 ± 0.019 | 0.237 ± 0.046 | 0.532 ± 0.087 | 0.433 ± 0.022 | 0.478 ± 0.027 |

Source: the supplement of paper PMC9262897, “Low-cost anti-mycobacterial drug discovery using engineered E. coli” (Nature Communications, 2022)
